We go through 40 compounds from PubChem BioAssay (NCATS).

Records with an inconclusive call do not appear. A number with no mark means an inactive call. Calls of active or inactive are those of the source. The call rests on the fitted dose curve; in most records, active means well fitted cell-killing curve with a large enough effect; inconclusive means small, poorly fitted or top-dose-only effect, or effect the other way; inactive means flat fitted curve, though single readings scatter.
On the % scale 0 is the no-effect control and ±100 the full control effect; potency means the concentration at half of the fitted maximal effect.

For one assay, the system named is C33A. Nature of the assay: Primary qHTS to identify gynecologic anti-cancer compounds using libraries of approved drugs and bioactive compounds (AID 1345084). Further: nearly all actives have a fitted effect of over 55% in size. The settings on record: Gynecologic cancer cell panel viability, ATPlite luminescence, 48 h; series mostly up to 57.5 µM; activity change, negative = cytotoxicity: at the top concentration. The procedure, abridged: (§1)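 Luminescence from the ATPlite ATP-monitoring reagent indicates viable cell number; lower signal means cytotoxicity. Cells received compound 16 h after seeding and were exposed for 48 h across five concentrations.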
In general terms: qHTS replaces the single test concentration by a dilution series.
As to `Fc1ccc(CN2CCC(Nc3ccc(C(F)(F)F)nn3)CC2)cc1F`, the “activity change, negative = cytotoxicity” value was 2.78%.
As to `Cc1nc(N2CCN(C(=O)c3ccco3)CC2)c2c3c(sc2n1)CCCC3`, the “activity change, negative = cytotoxicity” value is 3.2%.
The same measure, in the same setting: under `CC(F)(F)CN1CCOc2c(nn(-c3ccccc3Cl)c2-c2ccc(Cl)cc2)C1=O` stands 17.7%; under `C=CC(=O)N1CCCC(n2nc(-c3ccc(Oc4ccccc4)cc3)c3c(N)ncnc32)C1` (stereo not given), -4.26%; under `CN(C)c1cccc(Oc2cnc(Nc3cccc(O)c3)nc2)c1`, 5.19%.
Take `CN1CCC(NC(=O)c2cc(-c3c(O)cc(O)cc3Oc3ccc([N+](=O)[O-])cc3)on2)CC1`: the Potency was 0.708 µM (active).
For the compound `CC1CC(=O)C2=C(C1)C1OC1C1(O)C2C(=O)c2cccc(O)c2C1O` (stereo not given), the “activity change, negative = cytotoxicity” value was -35.7% [at 38.5 µM].
With `NCC1CCN(c2nccc(-c3ccc4ccccc4c3)n2)CC1`, the Potency is 28.2 µM (active).
`O=C(Nc1nc2cc(C(F)(F)F)cc(NC3CC3)n2n1)c1cccnc1`: the “activity change, negative = cytotoxicity” value is -0.95%.
Still for that read-out and setting: the result for `OC1CCC(Nc2nc(-c3ccccc3)nc3[nH]ccc23)CC1` (stereo not given) reads -20.7%.
Consider `COC(=O)CC1OC(C)C2=C(O)c3c(O)cccc3C(=O)C23OC13` (stereo not given), for which the Potency is 12.6 µM (active).
Same read-out and setting: the result for `Cn1ncc(Cl)c1-c1cc(C(=O)N[C@H](CN)Cc2ccc(F)c(F)c2)sc1Cl` reads 5.62 µM (active); that for `CCC(C)CC(=O)OC1C(=O)C(CO)=CC(O)C1C(C)C` (stereo not given), 31.6 µM (active).
Turning to `Cc1nc2ccc(CN(C)c3ccc(C(=O)NC(CCC(=O)O)C(=O)O)s3)cc2c(=O)[nH]1` (stereo not given), the “activity change, negative = cytotoxicity” value is -14.1%.
The same measure, in the same setting: under `COC1CC(=O)C23C(=O)NC(Cc4c[nH]c5ccccc45)C2C(C)C2(C)OC2C3/C=C/CC(C)CC1O` (stereo not given) stands -19.9% [at 25.3 µM].
Consider `Nc1ncnc2c1nc(Cl)n2C1OC2COP(=O)(O)OC2C1O` (stereo not given), for which the Potency was 7.94 µM (active).
Take `Cn1cc(-c2cnn3c(N)c(Br)c([C@@H]4CCCNC4)nc23)cn1`: the “activity change, negative = cytotoxicity” value was -14.3%.
Consider `COc1ccc(C[C@H]2COC(=O)[C@@H]2Cc2ccc(O[C@@H]3O[C@H](CO)[C@@H](O)[C@H](O)[C@H]3O)c(OC)c2)cc1OC`, for which the “activity change, negative = cytotoxicity” value is -20% [at 25.3 µM].
For the compound `CCC(CC)C(c1ccc(Nc2nc3ccccc3s2)cc1)n1cncn1` (stereo not given), the Potency is 25.1 µM (active).
As to `O=C(C1CCCCC1)N(CCN1CCN(c2ccccc2O)CC1)c1ccccn1`, the “activity change, negative = cytotoxicity” value was 0.369%.
On the same count and under the same terms, the result for `COC1=CC(=O)C[C@@H](C)[C@@]12Oc1c(Cl)c(OC)cc(OC)c1C2=O` reads -44.5% [at 38.5 µM]; that for `C/C1=C\[C@@H](C)C[C@@H](C)[C@@H](Cc2cnco2)OC(=O)/C(C)=C/[C@@H](C)C[C@@H](C)[C@@H](Cc2cnco2)OC1=O`, -44.7% [at 25.3 µM].
On the same count and under the same terms, under `CC(C)c1ccc(NC(=O)c2cccs2)c(-c2nc3ccccc3[nH]c2=O)c1` stands 3.65%.
Turning to `C=C[C@@]1(C)CCC2C(=CCC3[C@]2(C)CCC[C@@]3(C)C(=O)O)C1` (stereo not given in full), the “activity change, negative = cytotoxicity” value is -17.2%.
On the same count and under the same terms, the result for `CCCSc1nc(N[C@@H]2C[C@H]2c2ccc(F)c(F)c2)c2nnn([C@@H]3C[C@H](OCCO)[C@@H](O)[C@H]3O)c2n1` reads -9.83%; that for `Cc1cc(C(C)Nc2ccccc2C(=O)O)c2nc(N3CCOCC3)cc(=O)n2c1` (stereo not given), -22.8%; that for `FC(F)(F)c1ccccc1-c1cc(C(F)(F)F)c2nc(C3=NOC4(CCCCC4)C3)[nH]c2c1`, -20.1%.
The same measure, in the same setting: the result for `Cc1cc(OCCCS(C)(=O)=O)cc(C)c1-c1cccc(COc2ccc(C3=CC(=O)NS3=O)cc2)c1` (stereo not given) reads 18.2%; that for `N#C/C(=C1\Nc2ccccc2S1)c1ccnc(NCCc2cccnc2)n1`, -0.217%; that for `Cc1sc2c(c1C)C(c1ccc(Cl)cc1)=N[C@H](CC(=O)NCCCCNC(=O)COc1cccc3c1C(=O)N([C@H]1CCC(=O)NC1=O)C3=O)c1nnc(C)n1-2`, 1.44%.
The same measure, in the same setting: under `Cn1c(=O)c(F)c(Nc2ccc(I)cc2F)c2c(=O)n(CC(O)CO)cnc21` (stereo not given) stands -9.74%.
In the case of `C/C(=C\Cc1c(O)c(Cl)c(C)c(C=O)c1O)CC/C=C(\C)[C@H]1CC(=O)C(C)(C)O1`, the “activity change, negative = cytotoxicity” value was -6.97% [at 25.3 µM].
Same read-out and setting: under `CCCn1ncc(CN2CCCC(C(=O)c3cccc(OC(C)C)c3)C2)c1C` (stereo not given) stands -11.8%; under `Cn1ncnc1[C@H]1c2n[nH]c(=O)c3cc(F)cc(c23)N[C@@H]1c1ccc(F)cc1`, -31% [at 25.3 µM].
With `CC(C)(O)C1Cc2c(ccc(C(=O)CCc3ccccc3)c2O)O1` (stereo not given), the Potency was 11.2 µM (active).
`C[C@H](Oc1cc(-n2cnc3ccc(CN4CCN(C)CC4)cc32)sc1C(N)=O)c1ccccc1C(F)(F)F`: the Potency was 15.8 µM (active).
For the compound `COc1cc2ncnc(Nc3ccc(O)c(Br)c3)c2cc1OC`, the “activity change, negative = cytotoxicity” value was -29.6%.
Still for that read-out and setting: the result for `Nc1nc2c(ncn2C2OC3COP(=O)(O)OC3C2O)c(=O)[nH]1` (stereo not given) reads 7.01%; that for `CC1(C)SCCN(S(=O)(=O)c2ccc(Oc3ccncc3)cc2)[C@H]1C(=O)NO`, -5.83%.
Consider `CC(O)(C(=O)C1CC1(CO)COC1OC(CO)C(O)C(O)C1O)C1C(O)CC2C3CC=C4CC(O)CC(O)C4(C)C3C(O)CC21C` (stereo not given), for which the Potency is 0.562 µM (active).

Another assay relates to CAOV3. Described as above. The settings on record: Gynecologic cancer cell panel viability, ATPlite luminescence, 48 h; series mostly up to 57.5 µM; activity change, negative = cytotoxicity: at the top concentration. The procedure, abridged: as §1
In general terms: In ATP-based viability assays light output follows the ATP content of the culture.
On to `Fc1ccc(CN2CCC(Nc3ccc(C(F)(F)F)nn3)CC2)cc1F`, for which the “activity change, negative = cytotoxicity” value is 21%.
On the same count and under the same terms, the result for `Cc1nc(N2CCN(C(=O)c3ccco3)CC2)c2c3c(sc2n1)CCCC3` reads 14.3%; that for `CC(F)(F)CN1CCOc2c(nn(-c3ccccc3Cl)c2-c2ccc(Cl)cc2)C1=O`, 19.4%; that for `C=CC(=O)N1CCCC(n2nc(-c3ccc(Oc4ccccc4)cc3)c3c(N)ncnc32)C1` (stereo not given), -13.2%.
Turning to `CN(C)c1cccc(Oc2cnc(Nc3cccc(O)c3)nc2)c1`, the “activity change, negative = cytotoxicity” value is 13.2%.
As to `CN1CCC(NC(=O)c2cc(-c3c(O)cc(O)cc3Oc3ccc([N+](=O)[O-])cc3)on2)CC1`, the Potency is 0.398 µM (active).
As for `CC1CC(=O)C2=C(C1)C1OC1C1(O)C2C(=O)c2cccc(O)c2C1O` (stereo not given), the “activity change, negative = cytotoxicity” value was -8.77% [at 38.5 µM].
Take `NCC1CCN(c2nccc(-c3ccc4ccccc4c3)n2)CC1`: the Potency is 28.2 µM (active).
As for `O=C(Nc1nc2cc(C(F)(F)F)cc(NC3CC3)n2n1)c1cccnc1`, the “activity change, negative = cytotoxicity” value was 8.96%.
For `OC1CCC(Nc2nc(-c3ccccc3)nc3[nH]ccc23)CC1` (stereo not given), the “activity change, negative = cytotoxicity” value was -17.3%.
Turning to `COC(=O)CC1OC(C)C2=C(O)c3c(O)cccc3C(=O)C23OC13` (stereo not given), the Potency was 3.55 µM (active).
On to `Cn1ncc(Cl)c1-c1cc(C(=O)N[C@H](CN)Cc2ccc(F)c(F)c2)sc1Cl`, for which the “activity change, negative = cytotoxicity” value is -11.4%.
`CCC(C)CC(=O)OC1C(=O)C(CO)=CC(O)C1C(C)C` (stereo not given): the Potency was 28.2 µM (active).
Turning to `Cc1nc2ccc(CN(C)c3ccc(C(=O)NC(CCC(=O)O)C(=O)O)s3)cc2c(=O)[nH]1` (stereo not given), the “activity change, negative = cytotoxicity” value was 0.0071%.
On the same count and under the same terms, under `COC1CC(=O)C23C(=O)NC(Cc4c[nH]c5ccccc45)C2C(C)C2(C)OC2C3/C=C/CC(C)CC1O` (stereo not given) stands -22.5% [at 25.3 µM].
Regarding `Nc1ncnc2c1nc(Cl)n2C1OC2COP(=O)(O)OC2C1O` (stereo not given), the Potency was 5.62 µM (active).
Regarding `Cn1cc(-c2cnn3c(N)c(Br)c([C@@H]4CCCNC4)nc23)cn1`, the “activity change, negative = cytotoxicity” value was -30.8%.
As for `COc1ccc(C[C@H]2COC(=O)[C@@H]2Cc2ccc(O[C@@H]3O[C@H](CO)[C@@H](O)[C@H](O)[C@H]3O)c(OC)c2)cc1OC`, the “activity change, negative = cytotoxicity” value was -3.53% [at 25.3 µM].
Consider `CCC(CC)C(c1ccc(Nc2nc3ccccc3s2)cc1)n1cncn1` (stereo not given), for which the Potency was 28.2 µM (active).
Turning to `O=C(C1CCCCC1)N(CCN1CCN(c2ccccc2O)CC1)c1ccccn1`, the “activity change, negative = cytotoxicity” value was 5.63%.
The same measure, in the same setting: under `COC1=CC(=O)C[C@@H](C)[C@@]12Oc1c(Cl)c(OC)cc(OC)c1C2=O` stands -4.74% [at 38.5 µM]; under `C/C1=C\[C@@H](C)C[C@@H](C)[C@@H](Cc2cnco2)OC(=O)/C(C)=C/[C@@H](C)C[C@@H](C)[C@@H](Cc2cnco2)OC1=O`, -23.8% [at 25.3 µM].
The same measure, in the same setting: the result for `CC(C)c1ccc(NC(=O)c2cccs2)c(-c2nc3ccccc3[nH]c2=O)c1` reads -15.8%; that for `C=C[C@@]1(C)CCC2C(=CCC3[C@]2(C)CCC[C@@]3(C)C(=O)O)C1` (stereo not given in full), -17.6%; that for `CCCSc1nc(N[C@@H]2C[C@H]2c2ccc(F)c(F)c2)c2nnn([C@@H]3C[C@H](OCCO)[C@@H](O)[C@H]3O)c2n1`, 0.269%.
The same measure, in the same setting: under `Cc1cc(C(C)Nc2ccccc2C(=O)O)c2nc(N3CCOCC3)cc(=O)n2c1` (stereo not given) stands -23.1%.
Regarding `FC(F)(F)c1ccccc1-c1cc(C(F)(F)F)c2nc(C3=NOC4(CCCCC4)C3)[nH]c2c1`, the “activity change, negative = cytotoxicity” value is 0.608%.
Same read-out and setting: the result for `Cc1cc(OCCCS(C)(=O)=O)cc(C)c1-c1cccc(COc2ccc(C3=CC(=O)NS3=O)cc2)c1` (stereo not given) reads 0.604%; that for `N#C/C(=C1\Nc2ccccc2S1)c1ccnc(NCCc2cccnc2)n1`, -32.6%.
Turning to `Cc1sc2c(c1C)C(c1ccc(Cl)cc1)=N[C@H](CC(=O)NCCCCNC(=O)COc1cccc3c1C(=O)N([C@H]1CCC(=O)NC1=O)C3=O)c1nnc(C)n1-2`, the “activity change, negative = cytotoxicity” value was -7.44%.
In the case of `Cn1c(=O)c(F)c(Nc2ccc(I)cc2F)c2c(=O)n(CC(O)CO)cnc21` (stereo not given), the “activity change, negative = cytotoxicity” value is -18.6%.
Still for that read-out and setting: under `C/C(=C\Cc1c(O)c(Cl)c(C)c(C=O)c1O)CC/C=C(\C)[C@H]1CC(=O)C(C)(C)O1` stands -6.06% [at 25.3 µM].
Still for that read-out and setting: under `CCCn1ncc(CN2CCCC(C(=O)c3cccc(OC(C)C)c3)C2)c1C` (stereo not given) stands 0.387%; under `Cn1ncnc1[C@H]1c2n[nH]c(=O)c3cc(F)cc(c23)N[C@@H]1c1ccc(F)cc1`, 0.168% [at 25.3 µM].
As to `CC(C)(O)C1Cc2c(ccc(C(=O)CCc3ccccc3)c2O)O1` (stereo not given), the Potency is 10 µM (active).
As for `C[C@H](Oc1cc(-n2cnc3ccc(CN4CCN(C)CC4)cc32)sc1C(N)=O)c1ccccc1C(F)(F)F`, the “activity change, negative = cytotoxicity” value is -8.19%.
Same read-out and setting: the result for `COc1cc2ncnc(Nc3ccc(O)c(Br)c3)c2cc1OC` reads -26.6%; that for `Nc1nc2c(ncn2C2OC3COP(=O)(O)OC3C2O)c(=O)[nH]1` (stereo not given), -12.5%.
Still for that read-out and setting: the result for `CC1(C)SCCN(S(=O)(=O)c2ccc(Oc3ccncc3)cc2)[C@H]1C(=O)NO` reads 5.65%.
In the case of `CC(O)(C(=O)C1CC1(CO)COC1OC(CO)C(O)C(O)C1O)C1C(O)CC2C3CC=C4CC(O)CC(O)C4(C)C3C(O)CC21C` (stereo not given), the Potency was 1.78 µM (active).
